This is a sample that favours compounds with a hit; in the whole collection about 2.1% have one here.
aSyn 5UTR inh: 5' untranslated region of α-synuclein, MLPCN primary screen | AID 1813 | alpha-synuclein 5'UTR reporter, inhibitor activity | inhibition, % (tested at 7.5 µM) | actives 0.82% (n = 300,000); in the data active = inhibition above about 60%;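 also: H4 neuroglioblastoma cells stably carrying SNCA 5'UTR luciferase fusion; 0% = DMSO wells and 100% = positive control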
IEC-6 tox: counter-screen for KLF5 inhibitors: cytotoxicity in IEC-6 cells; AID 1825; actives 0.78% (n = 290,000); inhibition, % at 5 µM; IEC-6 cytotoxicity, luminescence viability; in the data active = inhibition above about 22%;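 also: 0% = plate median of test compound wells and 100% = cytotoxic reference compound wells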
Ba/F3 V617F tox: lowers viability of Ba/F3 cells expressing EpoR and JAK2V617F; actives 1.1% (n = 220,000); inhibition, % at 5.6 µM; ATP luminescence;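 active = inhibition above the campaign mean plus 3 SD over all tested compounds, cut at about 24% in these data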;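 also: cytokine-independent growth of Ba/F3 cells driven by EpoR plus mutant JAK2; 0% = DMSO-treated cells and 100% = JAK inhibitor I control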
KLF5 inhibitor: kruppel-like factor 5 inhibition; inhibition, % at 5 µM; DLD-1 KLF5 promoter-luciferase reporter, luminescence; actives 0.23% (n = 290,000); AID 1700;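 active = inhibition above a per-plate limit of that plate's mean compound inhibition plus 3 SD, cut at about 60% in these data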;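 also: 0% = DMSO wells and 100% = LY294002 at 200 µM; higher means less KLF5 promoter-driven luciferase light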
APP transl inh: APP translation inhibition; SH-SY5Y APP 5'UTR-luciferase reporter, luminescence; inhibition, % at 2 µM; actives 0.82% (n = 190,000); AID 1285;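 active = inhibition above a set limit, derived from the sample mean plus 3 SD, cut at about 45% in these data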
BaF3 tox: parental Ba/F3 viability inhibition as JAK2V617F counter-screen | CellTiter-Glo ATP luminescence | inhibition, % at 5.6 µM | actives 1.1% (n = 220,000);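 active = inhibition above a per-campaign cutoff, the mean inhibition of all tested compounds plus 3 SD, cut at about 27% in these data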;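 also: 0% = DMSO wells and 100% = JAK Inhibitor I control wells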
Numbers without * were called inactive.

What do the screens show for `S=C(NCCc1ccccc1)Nc1ccc(Br)cc1`?
aSyn 5UTR inh: -126.4; IEC-6 tox: -6.0; Ba/F3 V617F tox: -1.4; KLF5 inhibitor: -39.5; APP transl inh: -36.5; BaF3 tox: 5.5

Results for O=C(Nc1nccs1)c1cn2ccccc2n1 ?
aSyn 5UTR inh: 64.7*; IEC-6 tox: 6.6; Ba/F3 V617F tox: 6.5; KLF5 inhibitor: -30.8; BaF3 tox: 6.3

How did COc1cccc(-n2c(-c3cccc(S(=O)(=O)N(C)C)c3)n[nH]c2=S)c1 do in these assays?
aSyn 5UTR inh: 23.9; IEC-6 tox: 3.0; Ba/F3 V617F tox: 1.2; KLF5 inhibitor: -11.4; APP transl inh: -8.2; BaF3 tox: 5.5

How did COc1ccc(-n2nc([N+](=O)[O-])c(=NCCCN3CCCC3=O)n2O)cc1 do in these assays?
aSyn 5UTR inh: -21.5; IEC-6 tox: -5.0; Ba/F3 V617F tox: -3.2; KLF5 inhibitor: -5.9; APP transl inh: -9.4; BaF3 tox: 2.3

Results for COc1ccc(C)c2sc(N(CCCN(C)C)C(=O)c3ccc(S(=O)(=O)N4CCc5ccccc5C4)cc3)nc12 ?
aSyn 5UTR inh: 91.1*

How did CC(C)C(=O)N1CCN(c2ccccc2NC(=O)c2ccco2)CC1 do in these assays?
aSyn 5UTR inh: -3.8; IEC-6 tox: 1.9; KLF5 inhibitor: -4.6

What do the screens show for `Cc1cc(C(=O)Nc2ccc(Br)cc2)cs1`?
aSyn 5UTR inh: -130.1; IEC-6 tox: 4.5; KLF5 inhibitor: -179.1

How did Cc1nonc1C(=O)N1CCCC(Nc2ccc(C(C)C)cc2)C1 (configuration not stated) do in these assays?
aSyn 5UTR inh: -11.1; IEC-6 tox: 8.2; KLF5 inhibitor: -20.0

Results for COc1cc(/C=C2\CC(C(C)(C)C)C/C(=C\c3cc(OC)c(OC)c(OC)c3)C2=O)cc(OC)c1OC (configuration not stated) ?
aSyn 5UTR inh: 79.8*; IEC-6 tox: -1.9; KLF5 inhibitor: -9.3

Results for Cc1ccc(NC(=O)COC(=O)c2ccc([N+](=O)[O-])s2)c(C)c1 ?
aSyn 5UTR inh: -8.6; IEC-6 tox: -1.4; Ba/F3 V617F tox: -1.8; KLF5 inhibitor: 0.4; APP transl inh: 58.1*; BaF3 tox: 3.6

Results for O=C(Cn1cnc2ccccc2c1=O)N1CCOCC1 ?
aSyn 5UTR inh: 20.1; IEC-6 tox: 1.3; Ba/F3 V617F tox: -0.6; KLF5 inhibitor: 16.3; APP transl inh: 50.5*; BaF3 tox: -2.2

Results for CCOc1ccccc1NC(=O)c1ccc(C(=O)Nc2ccccc2OCC)nc1 ?
aSyn 5UTR inh: 19.2; IEC-6 tox: -3.5; KLF5 inhibitor: 5.1

Results for CC(C)CCn1nc(C(=O)Nc2nc3c(s2)CCCC3)c2ccccc2c1=O ?
aSyn 5UTR inh: 67.6*; IEC-6 tox: 9.4; Ba/F3 V617F tox: -3.2; KLF5 inhibitor: -18.9; APP transl inh: 7.0; BaF3 tox: 1.8

What do the screens show for `O=C(COc1ccccc1[N+](=O)[O-])N(Cc1ccco1)C1CCS(=O)(=O)C1` (configuration not stated)?
aSyn 5UTR inh: 26.0; IEC-6 tox: -1.0; KLF5 inhibitor: 10.2

How did COc1ccccc1N1CCN(C(=O)c2ccc(S(=O)(=O)N3CCCCCC3)cc2)CC1 do in these assays?
aSyn 5UTR inh: 10.4; IEC-6 tox: -1.0; Ba/F3 V617F tox: 2.4; KLF5 inhibitor: 12.1; APP transl inh: -26.5; BaF3 tox: 93.7*

What do the screens show for `Cc1ccc(-c2cc(-c3ccc(F)cc3)nc(N)c2C#N)o1`?
aSyn 5UTR inh: 62.7*; IEC-6 tox: -0.8; Ba/F3 V617F tox: -0.8; KLF5 inhibitor: -25.1; APP transl inh: -1.0; BaF3 tox: -0.2

Results for COc1ccc(NC(=O)CCS(=O)(=O)c2ccccc2Cl)cc1S(=O)(=O)Nc1ccc(Cl)cc1 ?
aSyn 5UTR inh: -19.6; IEC-6 tox: 10.4; Ba/F3 V617F tox: 15.6; KLF5 inhibitor: -5.5; APP transl inh: -4.0; BaF3 tox: 68.9*

Results for CC(C)c1ccc(NC(=O)CCNC(=O)N2CC(=O)Nc3ccccc32)cc1 ?
aSyn 5UTR inh: 10.3; IEC-6 tox: -2.5; KLF5 inhibitor: -25.4

Results for COc1ccc(CNC(=O)c2ccc(S(=O)(=O)N3CCCC3)cc2)cc1OC ?
aSyn 5UTR inh: 5.0; IEC-6 tox: -7.7; Ba/F3 V617F tox: -0.2; KLF5 inhibitor: -9.6; APP transl inh: 51.9*; BaF3 tox: 4.9

How did CN(/N=C/c1cc(Br)cc(Br)c1O)c1cccc(C(F)(F)F)n1 do in these assays?
aSyn 5UTR inh: 70.2*; IEC-6 tox: 8.6; KLF5 inhibitor: -2.3

Results for CNC(=O)COC(=O)c1ccccc1C(=O)c1ccc(Cl)c([N+](=O)[O-])c1 ?
aSyn 5UTR inh: -19.2; IEC-6 tox: -1.9; Ba/F3 V617F tox: 4.3; KLF5 inhibitor: -3.7; APP transl inh: 54.5*; BaF3 tox: 4.3

How did CC1CCC(N2CCN(C(=O)c3ccccc3F)CC2)CC1 (configuration not stated) do in these assays?
aSyn 5UTR inh: -12.3; IEC-6 tox: -2.4; KLF5 inhibitor: -7.3

What do the screens show for `CN(Cc1nccs1)C(=O)C1CCC(=O)N(CCCc2ccccc2)C1` (configuration not stated)?
aSyn 5UTR inh: -7.3; IEC-6 tox: -3.3; KLF5 inhibitor: 10.7

Results for CCOc1ccc(C(=O)NCC(=O)N2CCCC2)cc1 ?
aSyn 5UTR inh: -10.5; IEC-6 tox: -6.0; KLF5 inhibitor: -6.5

How did COc1cccc2sc(N(CCCN(C)C)C(=O)c3ccc(S(=O)(=O)N4CCCc5ccccc54)cc3)nc12 do in these assays?
aSyn 5UTR inh: 64.1*; IEC-6 tox: -2.5; KLF5 inhibitor: -10.7

How did Cc1cc(-c2ccc([N+](=O)[O-])cc2)nc2ccccc12 do in these assays?
aSyn 5UTR inh: -36.7; IEC-6 tox: 13.3; Ba/F3 V617F tox: -1.4; KLF5 inhibitor: -2.1; APP transl inh: -39.3; BaF3 tox: 2.6

Results for CCCCOc1ccc(/C=C/C(=O)Nc2ccc([N+](=O)[O-])cc2C)cc1 ?
aSyn 5UTR inh: -11.1; IEC-6 tox: -0.1; Ba/F3 V617F tox: 1.4; KLF5 inhibitor: -24.4; APP transl inh: -8.1; BaF3 tox: 3.8

Results for CCc1ccc(-c2cc(C(=O)N/N=C/c3c[nH]c4ccccc34)[nH]n2)cc1 ?
aSyn 5UTR inh: -2.8; IEC-6 tox: 8.1; Ba/F3 V617F tox: 2.7; KLF5 inhibitor: -94.7; APP transl inh: -208.4; BaF3 tox: 9.4

How did Cc1ccc2nc(Cl)nc(-c3ccccc3)c2c1 do in these assays?
aSyn 5UTR inh: 14.7; IEC-6 tox: 2.3; Ba/F3 V617F tox: 1.3; KLF5 inhibitor: 10.7; APP transl inh: -28.1; BaF3 tox: 9.7

What do the screens show for `O=S(=O)(NCc1ccccc1)c1ccc(S(=O)(=O)NCC2CCCO2)cc1` (configuration not stated)?
aSyn 5UTR inh: 0.0; IEC-6 tox: -2.0; Ba/F3 V617F tox: -4.2; KLF5 inhibitor: -2.5; APP transl inh: 4.2; BaF3 tox: -0.3
